# Results reported in PubChem BioAssay.
# Records with an inconclusive call do not appear. For some of these results: Potency and affinity values are given separately. Calls of active or inactive are those of the source.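 Rule for the calls, unless noted: active = fitted half-maximal concentration within 10 nM to 100 µM, steepness 0.5 to 2, significant signal drop, low assay interference; inactive = the rest.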
# Legend:
# [1] = molecular target: Cell division control protein 42 homolog (Homo sapiens) (UniProt P60953); test: inhibition of fluorescent GTP binding to constitutively active Cdc42 – biochemical, multiplex bead flow cytometry, Bodipy-FL-GTP, dose response (AID 1333;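 active = fitted half-maximal concentration within the tested dose range, moderate curve steepness, a statistically real signal drop, and little compound fluorescence or tag-binding interference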)
# [2] = molecular target: Cell division control protein 42 homolog (Homo sapiens) (UniProt P60953); test: inhibition of fluorescent GTP binding to wildtype Cdc42 – biochemical, multiplex bead flow cytometry, Bodipy-FL-GTP, dose response (AID 1334;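 active = fitted half-maximal concentration within the tested range, moderate curve steepness, significant signal drop, and little compound fluorescence or bead-linkage interference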); conditions: bead-based flow cytometry, Bodipy-FL-GTP binding to GST-Cdc42; at 100 µM (top of the series) unless noted
# [3] = molecular target: GTPase HRas (Homo sapiens) (UniProt P01112); test: Ras wt fluorescent GTP loading blockade – biochemical, wildtype, multiplex bead flow cytometry, dose response (AID 1335); conditions: bead-based flow cytometry, Bodipy-GTP binding to GST-Ras; at 100 µM (top of the series) unless noted
# [4] = tested on: Ras-related protein Rab-7a (dog), GTP binding; test: blockers of fluorescent GTP binding to Rab7 – biochemical, wildtype, multiplex bead flow cytometry, dose response (AID 1336; call rule not given here)
# [5] = molecular target: Ras-related C3 botulinum toxin substrate 1 (Homo sapiens) (UniProt P63000); test: inhibition of wildtype Rac1 nucleotide loading – biochemical, multiplex bead flow cytometry, dose response (AID 1340;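 active = dose curve with midpoint inside tested range, moderate steepness, plateau gap beyond fit error, low compound glow and bead-link interference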); conditions: GST-Rac1 beads, Bodipy-FL-GTP binding; at 100 µM (top of the series) unless noted
# [6] = molecular target: GTPase HRas (Homo sapiens) (UniProt P01112); test: blockade of GTP loading onto mutant Ras – biochemical, activated mutant, multiplex bead flow cytometry, dose response (AID 1341;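 active = dose-response curve with midpoint inside the tested range, moderate steepness, significant amplitude and little compound fluorescence or bead-attachment interference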;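 note: GST-tagged constitutively activated Ras mutant immobilized on beads and multiplexed with other GTPases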)
# [7] = hit retest on RPL19A-GFP reporter strain – cell-based, S. cerevisiae, flow cytometry, cherry picks, mother/daughter gates, confirmation (AID 2270;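 active = GFP response below 50% of the DMSO control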); conditions: 3 h, at 10 µM, stronger effect = lower value, 100 = same GFP as DMSO wells
# [8] = yeast TOR pathway reporter LAP4-GFP change – cell-based, cherry picks, flow cytometry, mother/daughter gates, confirmation (AID 2271;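 active = GFP response above 150% of the DMSO control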;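 note: ratio of sample to DMSO plate mean so 100% equals DMSO level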); conditions: S. cerevisiae LAP4-GFP strain, 3 h, at 10 µM, stronger effect = higher value, 100 means same as DMSO control
# [9] = TOR pathway reporter MEP2-GFP, retest of hits – S. cerevisiae, flow cytometry GFP, cherry picks, confirmation (AID 2272;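 active = GFP response above 150% of the DMSO control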;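 note: ratio of well signal to plate DMSO mean so 100% equals DMSO level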); conditions: S. cerevisiae MEP2-GFP strain, 3 h, at 10 µM, stronger effect = higher value
# [10] = yeast AGP1-GFP fluorescence change, single-dose – cell-based, flow cytometry, S. cerevisiae, cherry picks, confirmation (AID 2273;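 active = GFP response above 150% of the DMSO level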;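 note: median GFP channel fluorescence over the whole cell population gate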); conditions: S. cerevisiae AGP1-GFP strain, 3 h, at 10 µM
# [11] = TOR pathway CIT2 reporter hit retest – S. cerevisiae, GFP fusion, cherry picks, mother/daughter gates, confirmation (AID 2274;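 active = GFP response above 150% of the DMSO level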); conditions: S. cerevisiae CIT2-GFP strain, flow cytometry, 3 h, at 10 µM, stronger effect = higher value
# [12] = rapamycin-like changes in RPL19A-GFP expression – cell-based, S. cerevisiae, multiplex flow cytometry, primary screen (AID 1862; in the data active = percent of DMSO control GFP below about 86%;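 note: lower values mimic rapamycin by blocking the RPL19A rise seen in DMSO cells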); conditions: S. cerevisiae RPL19A-GFP strain, flow cytometry fluorescence, 3 h; at 10 µM; stronger effect = lower value
# [13] = TOR pathway GLN3 branch reporter MEP2-GFP changes – S. cerevisiae, multiplex flow cytometry, primary screen (AID 1867;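 active = GFP response, as percent of the DMSO control, above the screen-wide mean plus 3 SD, about 139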;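 note: median GFP channel fluorescence of barcode-gated MEP2-GFP cells measured by flow cytometry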); conditions: S. cerevisiae MEP2-GFP strain, 3 h, at 10 µM, stronger effect = higher value, 100% means same as DMSO wells
# [14] = TOR pathway RTG branch CIT2 reporter changes – S. cerevisiae, GFP fusion, multiplex flow cytometry, primary screen (AID 1870;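 active = percent response above a set limit, the screen-wide mean plus 3 SD, cut at about 130% in these data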;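 note: barcoded CIT2-GFP strain pooled with four other GFP strains with rapamycin as positive control; median GFP fluorescence per well over plate mean of DMSO wells so 100% = DMSO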); conditions: S. cerevisiae CIT2-GFP expression, 3 h, at 10 µM, stronger effect = higher value
# [15] = TOR pathway LAP4-GFP level changes – S. cerevisiae, multiplex flow cytometry, primary screen (AID 1873;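 active = GFP signal, as percent of the solvent control, above the screen mean plus 3 SD, about 149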); conditions: S. cerevisiae LAP4-GFP expression, 3 h, at 10 µM, stronger effect = higher value
# [16] = yeast AGP1-GFP level changes, GLN3 branch – cell-based, multiplex flow cytometry, S. cerevisiae, primary screen (AID 1887;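 active = GFP signal above the screen-wide mean plus 3 SD, that is over about 124.5% of the solvent control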;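 note: AGP1-GFP fusion strain of S. cerevisiae within a five-strain barcoded multiplex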); conditions: 3 h, at 10 µM, stronger effect = higher value
# [17] = reduced mouse 2C T cell binding to pMHC/ICAM-1 vesicles – MLPCN validation set, flow cytometry, LFA-1/ICAM-1 modulator project, pilot screen (AID 2523;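 active = response below a set limit, under 55% cells CD8-positive and vesicle-bound, and CD8 cells' 90th-percentile brightness under 279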;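 for vesicle binding response: mean PE anti-B7-1 fluorescence of CD8+ cells relative to row control; 100% = QL9-loaded vesicles with DMSO vehicle in the same plate row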); conditions: 2C mouse CD8+ T cells, at 7 µM, stronger effect = lower value; double positive events: measured here: CD8+/vesicle+ event percentage
# [18] = molecular target: Integrin beta-1 (Homo sapiens) + Integrin alpha-4 (Homo sapiens) (UniProt P13612+P05556); test: alpha4beta1 integrin LIBS antibody binding reduction – U937 cells, HUTS-21 mAb, flow cytometry, validation set, VLA-4 allosteric modulator project, pilot screen (AID 2674;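 active = inhibition above 50%, about 3 SD of the validation set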;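 note: antibody binding induced by the VLA-4 ligand LDV present at three times its Kd; 0% = LDV ligand with antibody and no compound and 100% = antibody without LDV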); conditions: HUTS-21 LIBS mAb binding, at 6.7 µM, stronger effect = higher value, binding induced by LDV ligand
# [19] = calorie-restriction mimetic ROS inhibitors, yeast – validation compound set, pilot screen (AID 2706;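 active = superoxide response below 65% of plate, a cut near 3 SD across the whole screen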;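 note: yeast exposed to compound for one week at 30 degrees C before staining; 100% = mean of all compound wells on the same plate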); conditions: S. cerevisiae aging, superoxide DHE fluorescence; at 10 µM; stronger effect = lower value
# [20] = molecular target: Beta-adrenergic receptor kinase 1 (Homo sapiens) (UniProt P25098); test: GRK2 binders displacing RNA aptamer, biochemical, validation, human GRK2, bead flow cytometry (AID 488806;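 active = aptamer binding inhibition above 30%, about 3 SD of noise from non-fluorescent compounds; inactive = inhibition at or below 30%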); conditions: bead-bound GRK2, FAM-aptamer displacement, at 10 µM, stronger effect = higher value
# [21] = molecular target: Beta-2 adrenergic receptor (Homo sapiens) (UniProt P07550); test: agonist-induced loss of surface beta2AR – cell-based, FAP fluorogen, flow cytometry, validation set, pilot screen (AID 504459;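 active = percent response above 42, roughly 3 SD of non-fluorescent test compounds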;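 note: agonist-driven loss of surface beta2AR via internalization measured by FAP dye flow cytometry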); conditions: Am2.2-beta2AR cells, at 10 µM, stronger effect = higher value
# [22] = molecular target: AP-2 complex subunit beta (Homo sapiens) (UniProt P63010); test: beta-arrestin/AP2 interaction blockers – biochemical, validation set, GST-AP2 beads, flow cytometry, pilot screen (AID 504541;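 active = inhibition above 54%, about 3 SD of non-fluorescent compounds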;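 note: AP2 carries R879A mutation and is captured from E. coli lysate; bead-bound FITC arrestin peptide fluorescence measuring arrestin peptide binding to AP2; 0% = DMSO wells and 100% = excess unlabeled arrestin peptide control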); conditions: FITC arrestin peptide, at 10 µM, stronger effect = higher value, AP2 beta2 appendage fragment, R879A mutant
# [23] = cytosolic pH regulators acting via V-ATPase – S. cerevisiae, pHLuorin, HTS validation (AID 504600; in the data active = response above about 15%;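 note: plate controls were DMSO for no effect and reference compound for full effect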); conditions: V-ATPase proton transport, at 10 µM, stronger effect = higher value
# [24] = tested on: anti-desmoglein-3 scFv antibody binding to human DSG3; test: blockers of pathogenic pemphigus antibody–desmoglein-3 binding – biochemical, validation compound set, bead-based, flow cytometry, pilot screen (AID 588368;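 active = binding below the plate cutoff, the plate median minus 3 SD, with a reading above zero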;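 note: signal is the median channel fluorescence of bead-bound GFP antibody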); conditions: Protein G beads, DSG3-Fc, scFv-GFP binding, at 10 µM, stronger effect = lower value
# [25] = Nile Red efflux blockade in pump-expressing yeast – validation compound set, multiplex, phenotypic, pilot screen (AID 588506;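 active = efflux inhibition above 0.42, the validation set average plus 4 SD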;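 note: Nile Red retained in cells so higher fluorescence means more efflux inhibition; 0 = negative control wells and 1 = enniatin B 25 µM full block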); conditions: S. cerevisiae pump-expressing triplex, Nile Red efflux flow cytometry; at 10 µM; stronger effect = higher value; the pumps come from Candida albicans
# [26] = molecular target: ATP-binding cassette sub-family B member 6 (Homo sapiens) (UniProt Q9NP58); test: blockers of ABCB6-driven porphyrin uptake – K562-ABCB6 cells, flow cytometry, validation set, pilot screen (AID 588550;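 active = inhibition above the screen-wide mean plus 3 SD, about 51%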;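 note: 0% = DMSO wells and 100% = benzethonium chloride 70 µM positive control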); conditions: K562-ABCB6 porphyrin accumulation, 1 h, at 10 µM, stronger effect = higher value
# [27] = AML differentiation inducers, ER-HoxA9 marrow cells – cell-based, GFP/MAC1 double positive, flow cytometry, validation set, primary screen (AID 588685;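 active = differentiation response of at least 50%, scaled between solvent and reference control, from cells with both markers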;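 note: compound exposure lasts four days before antibody staining and flow analysis; 0% = DMSO wells and 100% = 5 µM fulvestrant positive control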); conditions: stronger effect = higher value, normalized: vehicle 0, fulvestrant 100
# [28] = measured here: daughter cell gate
# [29] = measured here: mother cell gate
# [30] = measured here: daughter cell gate response
# [31] = measured here: mother cell gate response
# Cell division control protein 42 homolog (Homo sapiens), sequence (P60953 whole entry, looked up): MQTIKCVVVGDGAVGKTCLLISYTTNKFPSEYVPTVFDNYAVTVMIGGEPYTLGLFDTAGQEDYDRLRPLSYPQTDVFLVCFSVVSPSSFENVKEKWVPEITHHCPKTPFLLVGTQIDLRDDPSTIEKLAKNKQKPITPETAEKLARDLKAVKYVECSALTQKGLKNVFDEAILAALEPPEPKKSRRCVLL
# GTPase HRas (Homo sapiens), sequence (P01112 whole entry, looked up): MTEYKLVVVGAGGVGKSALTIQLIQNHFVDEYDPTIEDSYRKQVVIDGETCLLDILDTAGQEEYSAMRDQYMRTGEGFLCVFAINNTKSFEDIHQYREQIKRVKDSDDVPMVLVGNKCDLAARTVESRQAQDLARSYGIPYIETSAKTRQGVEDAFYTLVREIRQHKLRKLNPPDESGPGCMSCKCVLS
# Beta-adrenergic receptor kinase 1 (Homo sapiens), sequence (P25098 whole entry, looked up): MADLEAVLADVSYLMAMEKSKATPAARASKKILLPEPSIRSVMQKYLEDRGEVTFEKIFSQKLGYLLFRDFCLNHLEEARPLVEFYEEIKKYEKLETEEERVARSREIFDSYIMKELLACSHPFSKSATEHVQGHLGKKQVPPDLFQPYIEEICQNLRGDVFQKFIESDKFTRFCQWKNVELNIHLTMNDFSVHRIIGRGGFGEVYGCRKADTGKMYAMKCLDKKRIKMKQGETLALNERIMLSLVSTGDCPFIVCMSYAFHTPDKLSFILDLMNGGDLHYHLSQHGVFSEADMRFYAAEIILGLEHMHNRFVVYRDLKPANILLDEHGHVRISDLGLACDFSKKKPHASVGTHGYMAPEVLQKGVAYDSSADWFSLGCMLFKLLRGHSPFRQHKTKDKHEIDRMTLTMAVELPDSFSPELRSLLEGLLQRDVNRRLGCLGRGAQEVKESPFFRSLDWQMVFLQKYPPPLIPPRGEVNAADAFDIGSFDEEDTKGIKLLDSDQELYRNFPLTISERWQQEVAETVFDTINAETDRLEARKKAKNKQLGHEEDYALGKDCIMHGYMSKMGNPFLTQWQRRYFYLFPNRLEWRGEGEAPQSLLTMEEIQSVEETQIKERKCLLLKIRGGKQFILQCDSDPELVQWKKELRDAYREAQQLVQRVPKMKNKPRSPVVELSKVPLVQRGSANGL
# Beta-2 adrenergic receptor (Homo sapiens), sequence (P07550 whole entry, looked up): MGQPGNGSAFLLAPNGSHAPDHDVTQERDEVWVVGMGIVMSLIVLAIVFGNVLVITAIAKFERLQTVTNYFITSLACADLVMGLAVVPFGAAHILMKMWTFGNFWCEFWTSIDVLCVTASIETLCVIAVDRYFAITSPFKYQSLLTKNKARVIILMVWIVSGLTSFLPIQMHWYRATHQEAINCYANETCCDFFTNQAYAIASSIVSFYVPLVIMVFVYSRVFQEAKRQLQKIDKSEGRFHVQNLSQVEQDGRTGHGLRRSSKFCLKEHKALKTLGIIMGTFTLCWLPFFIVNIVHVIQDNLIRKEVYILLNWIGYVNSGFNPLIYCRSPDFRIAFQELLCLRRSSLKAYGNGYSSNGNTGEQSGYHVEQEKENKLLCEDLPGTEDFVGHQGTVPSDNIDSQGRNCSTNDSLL
# AP-2 complex subunit beta (Homo sapiens), sequence (P63010 whole entry, looked up, the tested form may be a part, one chain of several): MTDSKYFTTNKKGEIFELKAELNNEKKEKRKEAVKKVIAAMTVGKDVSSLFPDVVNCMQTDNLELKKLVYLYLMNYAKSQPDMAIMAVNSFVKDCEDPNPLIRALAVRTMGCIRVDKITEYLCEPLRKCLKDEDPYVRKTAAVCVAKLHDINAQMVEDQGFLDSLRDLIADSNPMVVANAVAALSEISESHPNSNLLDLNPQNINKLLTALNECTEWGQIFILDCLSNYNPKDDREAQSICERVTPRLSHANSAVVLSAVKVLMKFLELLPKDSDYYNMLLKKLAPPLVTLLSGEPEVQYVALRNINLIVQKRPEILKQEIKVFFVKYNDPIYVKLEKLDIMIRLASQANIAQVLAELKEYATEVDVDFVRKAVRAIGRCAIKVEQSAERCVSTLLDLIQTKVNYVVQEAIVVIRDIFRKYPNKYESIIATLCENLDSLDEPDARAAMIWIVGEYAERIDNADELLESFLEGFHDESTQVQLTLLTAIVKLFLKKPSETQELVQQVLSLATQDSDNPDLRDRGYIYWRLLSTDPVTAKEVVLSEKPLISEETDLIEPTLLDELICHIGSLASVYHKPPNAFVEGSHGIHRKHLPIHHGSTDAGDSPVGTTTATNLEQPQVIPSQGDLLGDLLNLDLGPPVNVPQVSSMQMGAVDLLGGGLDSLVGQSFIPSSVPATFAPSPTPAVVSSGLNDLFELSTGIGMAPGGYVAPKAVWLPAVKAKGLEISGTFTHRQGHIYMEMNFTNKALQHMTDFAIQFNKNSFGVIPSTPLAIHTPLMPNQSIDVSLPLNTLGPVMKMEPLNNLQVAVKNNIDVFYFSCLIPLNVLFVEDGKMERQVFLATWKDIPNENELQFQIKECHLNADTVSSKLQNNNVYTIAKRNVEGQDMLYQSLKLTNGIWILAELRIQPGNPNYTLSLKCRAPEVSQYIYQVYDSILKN
# ATP-binding cassette sub-family B member 6 (Homo sapiens), sequence (Q9NP58 whole entry, looked up): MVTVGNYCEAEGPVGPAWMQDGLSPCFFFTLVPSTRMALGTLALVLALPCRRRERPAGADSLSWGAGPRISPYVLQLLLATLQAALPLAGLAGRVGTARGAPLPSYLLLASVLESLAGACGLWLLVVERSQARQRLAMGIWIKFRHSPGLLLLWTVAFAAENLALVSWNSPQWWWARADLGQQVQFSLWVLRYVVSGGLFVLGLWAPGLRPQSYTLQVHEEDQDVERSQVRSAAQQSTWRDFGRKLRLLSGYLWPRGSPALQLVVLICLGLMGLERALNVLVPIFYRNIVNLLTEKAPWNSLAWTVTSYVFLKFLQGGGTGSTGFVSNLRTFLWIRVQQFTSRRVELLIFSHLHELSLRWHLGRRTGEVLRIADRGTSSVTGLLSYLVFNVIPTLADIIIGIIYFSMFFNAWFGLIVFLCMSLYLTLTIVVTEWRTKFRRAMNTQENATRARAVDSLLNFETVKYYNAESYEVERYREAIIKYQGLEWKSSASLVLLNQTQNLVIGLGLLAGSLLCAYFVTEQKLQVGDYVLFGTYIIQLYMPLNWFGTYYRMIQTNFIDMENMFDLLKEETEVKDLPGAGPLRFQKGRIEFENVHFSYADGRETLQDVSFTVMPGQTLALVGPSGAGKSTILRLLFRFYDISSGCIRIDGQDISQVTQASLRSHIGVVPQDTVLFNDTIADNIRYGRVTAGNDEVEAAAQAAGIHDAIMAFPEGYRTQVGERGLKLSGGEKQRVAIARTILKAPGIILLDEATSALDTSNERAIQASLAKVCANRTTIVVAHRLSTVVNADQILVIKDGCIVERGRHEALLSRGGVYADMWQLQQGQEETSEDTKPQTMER
compound,measurement,setting,value
Cc1cccc(CCNc2ncccc2C(=O)O)c1,outcome,[1],inactive
same,"fluorescence, percent of control (lower = inhibition)",[2],122%
same,"GTP binding, percent of control",[3],337%
same,outcome,[4],inactive
same,"GTP binding signal, raw median fluorescence (lower = inhibition) (MCF (arbitrary fluorescence units))",[5],101
same,outcome,[6],inactive
Cc1nc(N/N=C/c2ccc(O)cc2)c2cnn(-c3ccccc3)c2n1,outcome,[1],inactive
same,"fluorescence, percent of control (lower = inhibition)",[2],30.2%
same,"GTP binding, percent of control",[3],73.5%
same,outcome,[4],inactive
same,"GTP binding signal, raw median fluorescence (lower = inhibition) (MCF (arbitrary fluorescence units))",[5],191
same,outcome,[6],inactive
COC(=O)n1c(=S)oc2cc(Cl)ccc21,outcome,[1],inactive
same,"fluorescence, percent of control (lower = inhibition)",[2],58.3%
same,"GTP binding, percent of control",[3],154%
same,outcome,[4],inactive
same,"GTP binding signal, raw median fluorescence (lower = inhibition) (MCF (arbitrary fluorescence units))",[5],170
same,outcome,[6],inactive
same,GFP response vs DMSO,[7],106% (inactive)
same,GFP response vs DMSO,[7]; [28],93.9%
same,GFP response vs DMSO,[7]; [29],94.5%
same,GFP response relative to DMSO,[8],126% (inactive)
same,GFP response relative to DMSO,[8]; [30],105%
same,GFP response relative to DMSO,[8]; [31],110%
same,GFP response vs DMSO,[9],141% (inactive)
same,"GFP response, % of DMSO",[10],111% (inactive)
same,"GFP response, % of DMSO",[11],121% (inactive)
same,"GFP response, % of DMSO",[11]; [28],98.3%
same,"GFP response, % of DMSO",[11]; [29],100%
O=C(O)/C=C/c1cn(Cc2ccccc2)nc1-c1ccc(Cl)cc1,outcome,[1],inactive
same,"fluorescence, percent of control (lower = inhibition)",[2],34.9%
same,"GTP binding, percent of control",[3],84.9%
same,outcome,[4],inactive
same,outcome,[6],inactive
O=C(O)c1ccccc1OCCOc1ccccc1,outcome,[1],inactive
same,"fluorescence, percent of control (lower = inhibition)",[2],82.8%
same,"GTP binding, percent of control",[3],81.1%
same,outcome,[4],inactive
same,"GTP binding signal, raw median fluorescence (lower = inhibition) (MCF (arbitrary fluorescence units))",[5],297
same,outcome,[6],inactive
same,percent of DMSO control GFP,[12],93.4% (inactive)
same,GFP response vs DMSO,[13],98.8% (inactive)
same,percent response of DMSO control,[14],83.1% (inactive)
same,GFP response vs DMSO,[15],129% (inactive)
same,"GFP response, % of DMSO",[16],77.1% (inactive)
same,double positive events,[17],66%
same,vesicle binding response,[17],133% (inactive)
same,inhibition,[18],2.55% (inactive)
same,superoxide response (% of plate),[19],43.5% (active)
same,aptamer binding inhibition,[20],2% (inactive)
same,response,[21],32.2% (inactive)
same,inhibition,[22],52.1% (inactive)
same,response,[23],-1.15% (inactive)
same,binding (% of control),[24],96% (inactive)
same,efflux inhibition (fraction of control),[25],0.74 (active)
same,inhibition,[26],8% (inactive)
same,differentiation response,[27],34.6% (inactive)
CCOc1cc(/C=C2/NC(=O)NC2=O)cc([N+](=O)[O-])c1O,outcome,[1],inactive
same,"fluorescence, percent of control (lower = inhibition)",[2],28.3%
same,"GTP binding, percent of control",[3],64.7%
same,outcome,[4],inactive
same,"GTP binding signal, raw median fluorescence (lower = inhibition) (MCF (arbitrary fluorescence units))",[5],146
same,outcome,[6],inactive
COc1cc(/C=N/Nc2nnc3c(n2)[nH]c2ccccc23)ccc1O,outcome,[1],inactive
same,"fluorescence, percent of control (lower = inhibition)",[2],33.9%
same,"GTP binding, percent of control",[3],79.1%
same,outcome,[4],inactive
same,outcome,[6],inactive
CC(C)(C)c1ccc(C(=O)CC(Sc2ccc(Cl)cc2)C(=O)O)cc1 (stereo not given),outcome,[1],inactive
same,"fluorescence, percent of control (lower = inhibition)",[2],30.3%
same,"GTP binding, percent of control",[3],79.2%
same,outcome,[4],inactive
same,"GTP binding signal, raw median fluorescence (lower = inhibition) (MCF (arbitrary fluorescence units))",[5],285
same,outcome,[6],inactive
same,GFP response vs DMSO,[7],100% (inactive)
same,GFP response vs DMSO,[7]; [28],97.1%
same,GFP response vs DMSO,[7]; [29],100%
same,GFP response relative to DMSO,[8],120% (inactive)
same,GFP response relative to DMSO,[8]; [30],112%
same,GFP response relative to DMSO,[8]; [31],125%
same,GFP response vs DMSO,[9],101% (inactive)
same,"GFP response, % of DMSO",[10],98.4% (inactive)
same,"GFP response, % of DMSO",[11],79.7% (inactive)
same,"GFP response, % of DMSO",[11]; [28],79.4%
same,"GFP response, % of DMSO",[11]; [29],77.8%
